# Bioassay records (PubChem BioAssay)
# SENP8 block-1 – blocks human SENP8 cleavage of Nedd8 substrate; 0.64% of 360,000 active; inhibition, % at 20 µM; recombinant SENP8, Nedd8 substrate fluorescence; Q96LD8; AID 602440; in the data active = inhibition mostly above about 40%, no sharp cut-off; inactive = mostly below about 27%
# SENP7 block – inhibitors of human SENP7 protease. Q9BQF6. recombinant SENP7, Z-RLRGG-aminoluciferin luminescence, 40 min. inhibition, % at 5 µM. 1.5% of 330,000 active;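 active = inhibition above about 50% at the single test dose, limit read from the data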;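 also: plate controls were DMSO with enzyme for no effect and no enzyme buffer wells for full effect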
# SENP8 block-2 – inhibitors of human SENP8 protease; Q96LD8; purified SENP8, Z-RLRGG-aminoluciferin cleavage, luminescence; inhibition, % at 10 µM; 1.2% of 330,000 active; in the data active = inhibition above about 50%
# SENP6 block – blocks the human protease SENP6; 1.8% of 330,000 active; inhibition, % at 10 µM; Recombinant SENP6 catalytic domain, aminoluciferin luminescence; Q9GZR1;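 active = inhibition above about 50% at the single tested dose, limit read from the data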;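 also: plate controls were DMSO wells with enzyme for no effect and DMSO wells lacking enzyme for full effect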
# Target sequence (Q9GZR1 628-1112 limits assumed): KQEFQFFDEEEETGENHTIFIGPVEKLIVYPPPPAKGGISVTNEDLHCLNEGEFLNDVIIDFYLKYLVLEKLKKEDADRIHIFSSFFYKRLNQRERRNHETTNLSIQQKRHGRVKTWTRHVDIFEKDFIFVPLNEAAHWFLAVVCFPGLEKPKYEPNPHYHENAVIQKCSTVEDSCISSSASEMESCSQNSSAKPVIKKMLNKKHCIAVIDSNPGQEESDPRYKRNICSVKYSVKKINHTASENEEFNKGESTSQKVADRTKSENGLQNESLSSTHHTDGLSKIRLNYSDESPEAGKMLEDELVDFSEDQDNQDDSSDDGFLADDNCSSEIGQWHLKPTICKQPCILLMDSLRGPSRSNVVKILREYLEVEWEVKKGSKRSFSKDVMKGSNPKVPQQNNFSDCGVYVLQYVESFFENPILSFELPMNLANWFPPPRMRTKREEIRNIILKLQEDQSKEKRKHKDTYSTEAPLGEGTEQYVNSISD
# Platelet DG rel – platelet dense granule release activity; human platelet-rich plasma, SFLLRN dense granule ATP release, luminescence; inhibition, %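 (compounds screened at 7.5 µM in platelet-rich plasma)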; 0.22% of 300,000 active; AID 1663;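 active = mean replicate score, as percent of positive control, at or above 50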
# Starred values were filed as active, the others as inactive; i = inactive; x = no result given. Sampled rows, rich in hits. Any-hit rate of the full collection: about 2.4%.
SMILES,SENP8 block-1,SENP7 block,SENP8 block-2,SENP6 block,Platelet DG rel
Cc1ccc(Nc2ccc([N+](=O)[O-])ccc2=O)cc1,43*,7,6,21,10
O=C1CCN(Cc2ccccc2)C(=S)N1,13,x,x,x,x
CCCn1c(CN2CCN(C(=O)OCC)CC2)nc2cc(NC(C)=O)ccc21,7,-7,-6,-6,6
CCOc1ccc(/C(O)=C2\C(=O)C(=O)N(c3ccccn3)C2c2ccccc2F)c(C)c1 (configuration not stated),-6,x,x,x,x
Cc1ccc(CN2C3CCCC2CC(NC(=O)c2ccc(C)cc2)C3)cc1 (configuration not stated),9,3,2,12,-7
Cn1c(N=NC(=O)c2ccccc2)c(O)c2ccccc21,24,49,41,70*,-5
O=C(NC1CCCC1)C1c2ccccc2OCC(=O)N1Cc1ccc2c(c1)OCO2 (configuration not stated),19,x,x,x,x
Cc1[nH]n(-c2ccccc2)c(=O)c1N=Nc1ccc2c(c1)OCO2,46*,2,3,-6,-18
COc1cc(NC(=O)c2ccccc2)c(OC)cc1NC(=O)CSc1[nH]c(=O)cc(C)c1C#N,-107,-1,3,3,71*
Cc1nn(C)cc1CNC(=O)C1CCC(=O)N(CC2CCCCC2)C1 (configuration not stated),2,-4,-6,2,56*
O=C(/C=C/c1ccc(F)cc1)c1ccc(N2CCOCC2)cc1,-10,78*,41,80*,1
CC(=O)Nc1ccc(SCC(=O)NC(=O)c2ccc(S(=O)(=O)N(C)C)cc2)cc1,1,10,5,4,x
Cc1oc2ccc(OCc3ccc(F)cc3Cl)cc2c1C(=O)O,6,10,20,24,0
C[C@H](NC(=O)c1[nH]cnc1C(=O)N[C@@H](C)CO)c1ccccc1,3,x,x,x,x
CCOc1ccc(C=NNc2ccc(S(=O)(=O)Nc3ccccc3C(=O)O)cc2[N+](=O)[O-])cc1OC,52*,-4,-8,-34,x
CC1=NN(Cc2ccccc2)C(=O)/C1=C\c1ccc(N(C)C)cc1,40*,8,7,1,-17
CC1=NN(c2ccccc2)C(=O)C1N=Nc1ccc(N)cc1 (configuration not stated),61*,11,11,6,8
CC1CCc2nc(NC(=O)CN3CCN(Cc4ccc5c(c4)OCO5)CC3)sc2C1 (configuration not stated),38,5,0,-15,17
N#CC1(c2ccccc2)CCC(=O)N1Cc1ccccc1 (configuration not stated),22,-7,-5,1,-2
Clc1ccc(Br)cc1-c1nc(-c2ccncc2)no1,16,6,0,-7,7
COCC(=O)OC1CCn2c1nc1c2C(=O)C(C)=C(NC(C)=O)C1=O (configuration not stated),96*,x,x,x,x
O=C(Nc1ccc2oc(-c3ccccc3F)nc2c1)c1ncn[nH]1,i,81*,51*,82*,3
COCCN(C(=O)CSc1nc(N)cc(=O)[nH]1)c1c(N)n(Cc2ccccc2)c(=O)[nH]c1=O,1,3,12,7,0
CCC(CN(C)C)Oc1cc(NCc2ccccc2)c2ncn(C(C)C)c2c1 (configuration not stated),12,87*,83*,-5,x
O=C(OCC(=O)N1CCCc2ccccc21)c1c(F)cccc1F,5,-12,-3,-8,-6
SMILES,SENP8 block-1,SENP7 block,SENP8 block-2,SENP6 block,Platelet DG rel
CCCCCNc1nc(-c2ccccc2)cs1,x,10,32,64*,-33
C=CCc1ccc(OCCCOc2ccc(C(=O)O)cc2)c(OC)c1,4,-5,-8,-2,-1
O=C(Nc1ccc2c(c1)Cc1ccccc1-2)c1cc2ccccc2o1,-307,6,3,-5,3
Cn1c(=O)c([N+](=O)[O-])c(-n2cnc3ccccc32)c2ccccc21,1,10,0,3,-3
COc1ccc(/C=C/C(=O)c2ccccn2)cc1,-22,15,17,27,21
CC(SCc1ccccc1)C(=O)Nc1ccccc1 (configuration not stated),5,6,1,-6,-7
O=C(O)c1cccc2c1C(=O)c1cc([N+](=O)[O-])cc([N+](=O)[O-])c1-2,44*,x,x,x,x
O=C(COC(=O)CNC(=O)c1ccccc1)NCc1ccc2c(c1)OCO2,2,-4,0,0,x
Nc1nc(-c2ccccc2)c(N=Nc2ccc(Cl)cc2)s1,46*,-2,-6,-12,3
CCc1ccc2nc(N3C(=O)C(O)=C(C(=O)c4ccco4)C3c3cccs3)sc2c1 (configuration not stated),-114,38,30,55*,2
Nc1nc(Cl)nc2c1ncn2[C@@H]1O[C@H](CO)[C@@H](O)[C@H]1O,17,-2,-9,13,89*
CN1C(=O)/C(=C/c2cc(N=Nc3ccccc3)ccc2O)SC1=S,39*,17,21,22,4
Cc1ccc2nc(-c3ccc(NC(=O)CCN4C(=O)c5ccccc5C4=O)cc3)sc2c1,-377,-4,51*,74*,-44
COCCN(C(=O)COC(=O)CSc1ccc(Cl)cc1)c1c(N)n(CC(C)C)c(=O)[nH]c1=O,-3,0,-3,3,x
O=C(Nc1nnc(-c2ccccn2)o1)c1ccc(Br)cc1,2,63*,57*,77*,-4
CCC(=O)Nc1cccc(NC(=S)NC(=O)c2cc3ccccc3o2)c1,15,76*,-1,10,3
CC(=O)NC1=NN(C(C)=O)C2(S1)C(=O)N(CC(C)C)c1ccc(C)cc12 (configuration not stated),18,5,0,-23,4
O=C1CC(c2ccc(O)c(O)c2)Oc2c1ccc(O)c2O (configuration not stated),51*,-3,22,3,x
CCOC(=O)[C@]12CCCC=C1N(Cc1ccco1)C(=O)[C@H](CC(=O)NCCC(C)C)C2,18,x,x,x,x
COC(=O)C(CC(=O)c1ccc(Cl)cc1)c1ccccc1 (configuration not stated),16,x,x,x,x
Cc1ccccc1NC(=O)CC1SC(=O)N(c2ccccc2)C1=O (configuration not stated),55*,8,-8,-1,1
O=C(Nc1nc2ccsc2c(=O)s1)c1ccc(Cl)cc1,-113,100*,94*,95*,15
COc1ccccc1CNC(=O)CCNC(=O)C1CCN(S(=O)(=O)c2ccccc2)CC1,-8,-3,-1,9,3
COc1ccc(C(C)(O)c2nc(-c3ccc(Cl)cc3)cs2)cc1 (configuration not stated),9,x,x,x,x
Nc1c(S(=O)(=O)c2cccs2)c2nc3ccccc3nc2n1CCc1ccccc1,x,27,31,53*,-1
Cc1ccc(S(=O)(=O)NC2=C(N3CCN(Cc4ccccc4)CC3)C(=O)c3ccccc3C2=O)cc1,39*,-2,-6,5,-4
CC(C)(C)C(=O)[C@@H]1[C@@H]2C(=O)N(c3ccc4c(c3)OCCO4)C(=O)[C@@H]2C2c3ccccc3C=CN21 (some centres not stated),60*,10,14,24,-9
Nc1nc2ccccc2[nH]1,17,-1,3,-17,4
